# Active and inactive are the calls of the source. Unless noted, no rule for the calls is given here.
# Legend:
# [1] = compounds binding Alexa647 anti-His antibody – biochemical, small-molecule microarray, 635 nm fluorescence, artefact control for SMM control protein annotation, primary screen (AID 1128); conditions: higher = more signal;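 also: score merges feature fluorescence with signal-to-noise for each printed compound spot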
# [2] = tested on: Human papillomavirus type 1a E7 protein (residues 1-88); assay: HPV1a E7 small-molecule binders, primary screen, biochemical, small-molecule microarray, residues 1-88, 635 nm (AID 1129); conditions: small-molecule microarray binding, fluorescence 635 nm; higher = more signal
# [3] = biological target: Focal adhesion kinase 1 (Homo sapiens) (UniProt Q05397); assay: PTK2 protein binding on printed compound slides – biochemical, small-molecule microarray, 635/667 nm fluorescence, BSA, DTT, primary screen (AID 1130); conditions: 635 nm fluorescence, higher = more signal;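 also: composite of spot emission at 667 nm and signal to noise over triplicate slides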
# Sequence of Focal adhesion kinase 1 (Homo sapiens) (Q05397 whole entry, looked up): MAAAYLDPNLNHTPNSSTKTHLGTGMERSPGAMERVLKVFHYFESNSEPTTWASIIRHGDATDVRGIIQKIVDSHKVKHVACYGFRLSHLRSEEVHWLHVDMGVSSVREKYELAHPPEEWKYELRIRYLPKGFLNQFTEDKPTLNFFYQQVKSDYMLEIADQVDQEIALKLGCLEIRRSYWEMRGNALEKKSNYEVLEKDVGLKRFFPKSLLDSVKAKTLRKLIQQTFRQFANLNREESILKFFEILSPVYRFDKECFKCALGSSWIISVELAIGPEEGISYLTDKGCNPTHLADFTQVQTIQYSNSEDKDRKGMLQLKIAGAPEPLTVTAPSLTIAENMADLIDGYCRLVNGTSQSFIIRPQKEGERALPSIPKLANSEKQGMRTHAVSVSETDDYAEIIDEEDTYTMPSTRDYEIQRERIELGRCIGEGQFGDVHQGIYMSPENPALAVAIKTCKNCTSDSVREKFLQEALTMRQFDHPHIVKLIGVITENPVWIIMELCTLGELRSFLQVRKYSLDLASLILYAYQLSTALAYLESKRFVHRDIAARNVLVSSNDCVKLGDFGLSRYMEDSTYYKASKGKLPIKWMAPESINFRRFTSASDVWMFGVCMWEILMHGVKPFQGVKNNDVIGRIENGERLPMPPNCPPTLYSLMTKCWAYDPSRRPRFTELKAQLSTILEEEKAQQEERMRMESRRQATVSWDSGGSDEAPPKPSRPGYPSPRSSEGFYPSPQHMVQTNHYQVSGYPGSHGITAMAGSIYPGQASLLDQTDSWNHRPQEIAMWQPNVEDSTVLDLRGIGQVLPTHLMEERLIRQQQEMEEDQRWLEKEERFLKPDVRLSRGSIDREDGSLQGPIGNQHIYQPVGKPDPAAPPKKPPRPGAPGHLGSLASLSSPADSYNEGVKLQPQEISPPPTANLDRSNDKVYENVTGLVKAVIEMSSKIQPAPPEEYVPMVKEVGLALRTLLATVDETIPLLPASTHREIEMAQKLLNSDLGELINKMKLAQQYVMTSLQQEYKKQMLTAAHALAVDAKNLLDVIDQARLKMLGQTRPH
# [4] = tested on: Fibrinogen (Alexa647-labelled); assay: Alexa647-fibrinogen binding to printed small molecules – biochemical, small-molecule microarray, 635/667 nm fluorescence, artefact control for SMM control-protein annotation, profiling panel (AID 1131); conditions: fibrinogen-A647 binding fluorescence, higher = more signal;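 also: z-score merges 667 nm fluorescence with per-spot signal-to-noise over triplicate slides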
# [5] = biological target: Follistatin (Homo sapiens) (UniProt P19883); assay: FST protein binding to printed compounds – biochemical, small-molecule microarray, 635/667 nm fluorescence, primary screen (AID 1132); conditions: 635 nm fluorescence, higher = more signal
# Sequence of Follistatin (Homo sapiens) (P19883 whole entry, looked up): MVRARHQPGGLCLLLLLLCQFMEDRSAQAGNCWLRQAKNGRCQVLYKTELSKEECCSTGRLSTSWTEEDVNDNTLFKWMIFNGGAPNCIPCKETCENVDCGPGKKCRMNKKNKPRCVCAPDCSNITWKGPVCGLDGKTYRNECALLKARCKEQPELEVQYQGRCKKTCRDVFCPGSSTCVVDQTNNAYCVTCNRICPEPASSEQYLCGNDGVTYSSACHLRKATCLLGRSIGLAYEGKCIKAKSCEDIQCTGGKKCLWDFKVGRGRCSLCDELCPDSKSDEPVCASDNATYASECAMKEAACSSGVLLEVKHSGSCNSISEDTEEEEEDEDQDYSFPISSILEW
# [6] = biological target: Fibroblast growth factor 2 (Homo sapiens) (UniProt P09038); assay: basic fibroblast growth factor binding to printed compounds – biochemical, small-molecule microarray, 635/667 nm fluorescence, primary screen (AID 1133); conditions: FGF2, fluorescence 635/667, higher = more signal
# Sequence of Fibroblast growth factor 2 (Homo sapiens) (P09038 whole entry, looked up): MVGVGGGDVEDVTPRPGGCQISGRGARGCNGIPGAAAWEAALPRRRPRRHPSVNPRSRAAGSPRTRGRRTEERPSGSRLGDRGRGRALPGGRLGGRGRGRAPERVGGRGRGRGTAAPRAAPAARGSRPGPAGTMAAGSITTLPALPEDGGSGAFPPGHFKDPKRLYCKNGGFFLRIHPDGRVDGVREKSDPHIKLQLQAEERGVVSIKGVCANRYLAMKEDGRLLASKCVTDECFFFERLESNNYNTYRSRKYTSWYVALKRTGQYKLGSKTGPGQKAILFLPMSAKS
# [7] = JC-1 mitochondrial potential readout, lung cancer cells – cell-based, A549, JC-1 fluorescence, basal, 24 h, 100 nL, profiling panel (AID 1138); conditions: higher = more signal;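 also: A549 lung adenocarcinoma cells under basal conditions with no added stimulus; test concentration not given here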
# Lefty1 = Lefty1 protein binding to printed compounds – biochemical, small-molecule microarray, 635/667 nm fluorescence, primary screen (AID 1139); conditions: fluorescence 635/667, higher = more signal
# [8] = tested on: wheat germ agglutinin (Triticum aestivum), Alexa647-labelled; assay: Alexa647-WGA lectin binding to printed small molecules – biochemical, small-molecule microarray, 635/667 nm fluorescence, artefact control for SMM control-protein annotation, profiling panel (AID 1140); conditions: WGA-A647 binding, 635 nm fluorescence, higher = more signal;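 also: score merges 667 nm feature emission with signal to noise over triplicate slides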
# [9] = biological target: Luciferin 4-monooxygenase (Photinus pyralis) (UniProt P08659); assay: inhibition of purified Photinus pyralis luciferase – biochemical, luminescence, purified enzyme, 2006 set, primary screen (AID 1141); conditions: purified firefly luciferase, SteadyGlo luminescence, 30 min; higher = more signal, called active from +8 up or from −8 down;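 also: cell-free assay with purified firefly luciferase at 100 ng per well in PBS; test concentration not given here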
# Sequence of Luciferin 4-monooxygenase (Photinus pyralis) (P08659 whole entry, looked up): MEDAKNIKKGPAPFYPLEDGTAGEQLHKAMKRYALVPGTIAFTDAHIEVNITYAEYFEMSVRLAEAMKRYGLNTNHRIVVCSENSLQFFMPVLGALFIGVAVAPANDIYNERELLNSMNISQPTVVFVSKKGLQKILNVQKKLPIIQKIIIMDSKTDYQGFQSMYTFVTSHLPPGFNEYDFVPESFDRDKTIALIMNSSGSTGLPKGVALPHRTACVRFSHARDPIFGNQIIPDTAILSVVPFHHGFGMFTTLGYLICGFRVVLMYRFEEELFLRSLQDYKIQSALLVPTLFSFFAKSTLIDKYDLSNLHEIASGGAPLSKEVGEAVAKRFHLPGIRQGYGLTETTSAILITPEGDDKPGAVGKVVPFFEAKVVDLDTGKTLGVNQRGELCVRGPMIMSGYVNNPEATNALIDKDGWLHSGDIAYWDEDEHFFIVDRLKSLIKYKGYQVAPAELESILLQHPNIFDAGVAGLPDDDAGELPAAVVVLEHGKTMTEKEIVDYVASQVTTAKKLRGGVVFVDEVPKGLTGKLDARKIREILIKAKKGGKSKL
# [10] = tested on: Wnt5a (protein binding on small-molecule microarray); assay: small molecules binding Wnt5a protein – biophysical, small-molecule microarray, 635/667 nm fluorescence, primary screen (AID 1142); conditions: 635 nm fluorescence, higher = more signal;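 also: fluorescence read at 667 nm with signal to noise per printed feature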
# [11] = ATP-based viability of Huh7 replicon cells – cell-based, CellTiter-Glo luminescence, basal, 48 h, cytotoxicity control for HCV replication inhibitor project, primary screen (AID 1143); conditions: higher = more signal, called active from +8 up or from −8 down;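 also: Huh7 hepatoma cells carrying a hepatitis C replication reporter with no stimulus; test concentration not given here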
# [12] = Pseudomonas biofilm growth suppression – PAO1 strain, BacTiter-Glo luminescence, LB-PBS, primary screen (AID 1144); conditions: P. aeruginosa PAO1 biofilm, 12 h, higher = more signal
# [13] = basal CRE-LacZ reporter activity in PC12 – cell-based, unstimulated, primary screen (AID 1145); conditions: no forskolin, luminescence, 4.5 h, higher = more signal, called active from +8 up or from −8 down
# [14] = forskolin-driven CRE-LacZ activity in PC12 – cell-based, CRE-LacZ reporter, forskolin-stimulated, primary screen (AID 1146); conditions: luminescence, 4.5 h, higher = more signal, called active from +8 up or from −8 down;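 also: PC12 cells with 6xCRE LacZ reporter stimulated by forskolin 10 µM; beta-galactosidase reporter signal reflecting CREB driven transcription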
# [15] = biological target: Streptavidin (Streptomyces avidinii) (UniProt P22629); assay: compounds binding control protein streptavidin – biophysical, small-molecule microarray, 635/667 nm fluorescence, artefact control for SMM compound annotation, primary screen (AID 1147); conditions: higher = more signal;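 also: signal reflects streptavidin binding to arrayed compounds as a control protein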
# Sequence of Streptavidin (Streptomyces avidinii) (P22629 whole entry, looked up): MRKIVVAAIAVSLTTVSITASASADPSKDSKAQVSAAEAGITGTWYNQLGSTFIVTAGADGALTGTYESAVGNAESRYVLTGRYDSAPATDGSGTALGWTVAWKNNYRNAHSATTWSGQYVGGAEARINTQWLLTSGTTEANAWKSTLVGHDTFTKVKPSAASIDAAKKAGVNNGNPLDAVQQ
# [16] = probe aInhba binding on compound microarray – biochemical, small-molecule microarray, 635/667 nm fluorescence, primary screen (AID 1148); conditions: higher = more signal;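 also: score merges 667nm spot fluorescence with signal-to-noise for antibody binding to printed compounds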
# Torsin-1A (Homo sapiens) [17] = biological target: Torsin-1A (Homo sapiens) (UniProt O14656); assay: TOR1A wild-type binding on microarray – cell lysate, small-molecule microarray, lysate, 635/667 nm, primary screen (AID 1149); conditions: COS7 hTOR1A-WT lysate, 635 nm fluorescence, higher = more signal
# Sequence of Torsin-1A (Homo sapiens) (O14656 whole entry, looked up): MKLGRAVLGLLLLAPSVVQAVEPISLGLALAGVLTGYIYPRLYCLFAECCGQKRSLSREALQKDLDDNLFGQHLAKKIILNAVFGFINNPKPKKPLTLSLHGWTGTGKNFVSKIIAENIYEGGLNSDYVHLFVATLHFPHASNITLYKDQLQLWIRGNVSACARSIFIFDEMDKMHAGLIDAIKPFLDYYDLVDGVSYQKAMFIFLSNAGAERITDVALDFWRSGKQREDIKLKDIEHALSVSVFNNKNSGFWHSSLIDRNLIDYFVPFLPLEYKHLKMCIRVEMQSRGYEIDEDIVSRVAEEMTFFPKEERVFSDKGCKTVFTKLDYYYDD
# Torsin-1A (Homo sapiens) [18] = biological target: Torsin-1A (Homo sapiens) (UniProt O14656); assay: torsin A mutant lysate binding on microarrays – cell lysate, small-molecule microarray, COS7 lysate, 635/667 nm fluorescence, primary screen (AID 1150); conditions: COS7 hTOR1A mutant lysate, 635 nm fluorescence, higher = more signal;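 also: score pools 667 nm emission and signal to noise measuring lysate protein binding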
# [19] = tested on: Sonic hedgehog protein (Shh); assay: Sonic hedgehog microarray binding compounds – biochemical, small-molecule microarray, 635/667 nm fluorescence, primary screen (AID 1151); conditions: 635 nm fluorescence, higher = more signal;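 also: Shh protein binding to compounds spotted on small-molecule microarray slides; score combines spot fluorescence intensity with signal-to-noise across triplicate slides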
Compound,composite z-score [1],composite z-score [2],composite z-score [3],composite z-score [4],composite z-score [5],composite z-score [6],z-score [7],composite z-score (Lefty1),composite z-score [8],z-score [9],composite z-score [10],z-score [11],z-score [12],z-score [13],z-score [14],composite z-score [15],composite z-score [16],composite z-score (Torsin-1A (Homo sapiens) [17]),composite z-score (Torsin-1A (Homo sapiens) [18]),composite z-score [19]
CCOC(=O)[C@H](CC(C)C)NC(=O)CCC1CC(OC(=O)NCCc2ccc(F)cc2)CC2(CCCC(COC(=O)NCc3ccccc3)O2)O1 (stereo not given in full),0.49,1.17,0.212,0.538,0.693,0.936,-0.692,1.04,0.422,0.629 (inactive),0.371,-4.31 (inactive),-0.568 (inactive),0.199 (inactive),0.659 (inactive),0.255,-0.226,1.47,0.154,1.86
O=C1O[C@@H](c2ccccc2)[C@@H](c2ccccc2)N2[C@@H](c3ccc(O)cc3)[C@]3(C(=O)Nc4ccccc43)[C@@H](C(=O)O)[C@H]12,3.02,1.2,0.49,0.508,-0.167,-0.352,-0.517,-0.351,0.547,-0.0041 (inactive),-0.0286,-4.36 (inactive),0.0547 (inactive),0.568 (inactive),0.532 (inactive),0.0078,0.0442,0.509,0.548,-0.192
CO[C@H]1COC(=O)[C@H](C)COC(=O)CC=C[C@@H](C)[C@H](OC)COC(=O)CC=C[C@@H]1C,0.0475,-0.774,-0.117,-0.217,1.16,1.41,1.11,1.15,-0.531,-1.59 (inactive),0.185,-0.0182 (inactive),-0.272 (inactive),-0.474 (inactive),0.592 (inactive),-0.436,-0.128,1.03,0.666,1.55
CCN1C(=O)[C@H]2[C@H]3[C@H](O)[C@H](O)CC(=NOCc4ccccc4)[C@@H]3CC[C@H]2C1=O,0.119,0.65,-0.0096,0.306,0.276,0.232,1.89,0.538,0.0953,-1.23 (inactive),-0.0713,-0.672 (inactive),0.855 (inactive),1.42 (inactive),0.479 (inactive),-0.0346,-0.0575,0.962,0.236,0.531
O=C1O[C@@H](c2ccccc2)[C@@H](c2ccccc2)N2[C@@H](c3ccccc3OCCO)[C@]3(C(=O)Nc4ccc(C#CCCO)cc43)[C@@H](C(=O)O)[C@H]12,2.14,1.18,0.459,0.923,0.89,0.598,-0.406,1.37,0.365,-0.703 (inactive),0.44,-5.04 (inactive),-0.923 (inactive),-0.465 (inactive),1.6 (inactive),0.618,1.43,0.536,0.925,0.517

# — PubChem BioAssay
